In all, about 360,000 compounds went through this assay and about 17,000 (4.7%) were called active. About 5% were inconclusive and are not listed. The entries come from a sample that favours actives as a whole. Values without a mark were called inactive. Cut-off read from the data, not from the text of the source: active = activity change below about -50%; inconclusive = mostly about -30% to -49%; inactive = weaker than that.
Assay: qHTS for Inhibitors of Inflammasome Signaling: IL-1-beta AlphaLISA Primary Screen
Settings: THP-1 LPS/ATP IL-1B secretion, 16 h; at 57.5 µM, stronger effect = lower value
Outline: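 THP-1 cells pretreated 1 hr with compounds (up to 57.5 uM final), then stimulated with LPS (250 ng/mL final) plus ATP (1.25 mM final); secreted IL-1B measured by AlphaLISA after 16 hr, decreased signal indicating inhibition.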
For `S=C(c1ccc(-c2ccccc2)o1)N1CCCCC1`, the activity change was -56.6% (active).
`CC1(C(=O)NS(=O)(=O)c2ccccc2)CCN1C(=O)C1CCCCC1` (stereo not given) showed an activity change of 25.7%.
With `Oc1ccccc1N1CCN(c2ncnc3sc(-c4ccccc4)cc23)CC1` the activity change was -28.1%.
For `O=C(Nc1cccc(F)c1)NC1CCCCCCC1`, the activity change was -92.1% (active).
Work on `C/C(CC(=O)Nc1cccc(F)c1)=N\NC(=O)C(=O)NC1CCCCC1` yielded an activity change of -10.5%.
With `COCCNc1nc(Nc2ccccc2Cl)c2sc(-c3ccccc3)cc2n1` the activity change was -12.6%.
With `O=C(/C=C/c1ccc(Cl)cc1Cl)c1cccnc1` the activity change was -59.5% (active).
With `CCOC(=O)NC(=O)/C(C#N)=C\c1ccccc1` the activity change was 3.54%.
Work on `COc1ccc(N2CCC(N3CCN(C)C(CCO)C3)CC2)cc1` (stereo not given) yielded an activity change of 15.4%.
In the case of `CCOC(=O)C1(Cc2ccc(Cl)cc2)CCN(C(=O)C2=NNC(=O)CC2)CC1`, the activity change is reported as 5.99%.
Work on `CC(=O)OCC1(O)CC23CCC4c5ccoc5CCC4(C)C2CCC1C3` (stereo not given) yielded an activity change of -29.5%.
Molecule `COc1ccc(OCC(O)CNCCNc2nccc(C(F)(F)F)n2)cc1` (stereo not given) has an activity change of -18.5%.
`CCOc1ccc(/C=C(/C#N)c2nnc(N3CCOCC3)n2-c2ccccc2)cc1OC` showed an activity change of -13.1%.
For `CCOCCCN(C)C1CCN(C(=O)c2oc3ccccc3c2NC(=O)COc2cccc(C)c2)CC1`, the activity change was -84% (active).
With `COCCCn1cc(CN2CC(N(C)C)CS2(=O)=O)nn1` (stereo not given) the activity change was 21.9%.
For `CN1CCN(c2ccc(NC(=O)c3cc(Cl)c4c(c3)OCCO4)cc2)CC1`, the activity change was -19%.
For `CCC(Sc1nncn1C)C(=O)Nc1nnc(-c2ccc(Cl)cc2)s1` (stereo not given), the activity change was -11%.
For `NC1=C([N+](=O)[O-])C(c2ccccc2)C2=C(CCCC2=O)O1` (stereo not given), the activity change was 23.3%.
With `Cn1c(SCC(=O)Nc2ccc(Br)cc2F)nnc1-c1ccco1` the activity change was -12.1%.
For `Cc1cc(/C=C(/C#N)C(=O)Nc2ccc(Cl)cc2)c(C)n1-c1cccnc1`, the activity change was -3.14%.
With `O=C(NCc1nnnn1-c1ccc(Cl)cc1)c1ccc([N+](=O)[O-])o1` the activity change was -76.1% (active).
`Cc1cc(NC(=O)CSc2nccn2-c2ccc([N+](=O)[O-])cc2)no1` showed an activity change of 45.3%.
For `Cc1nnc(SCC(=O)N2c3ccccc3C(C)(c3ccc(Cl)cc3)CC2(C)C)s1` (stereo not given), the activity change was -71.6% (active).
With `COC(=O)C1=CO[C@@H](O[C@@H]2O[C@H](CO)[C@@H](O)[C@H](O)[C@H]2O)C2C1C[C@H](O)[C@@H]2C` (stereo not given in full) the activity change was 15.4%.
Molecule `COc1ccc(CN(C)C(=O)Cc2c[nH]c3ccccc23)c(OC)c1OC` has an activity change of 5.58%.
Molecule `Cc1ccc(S(=O)(=O)N2CCOCC2)cc1C(=O)Nc1ccccc1N1CCCC1` has an activity change of -1.43%.
Molecule `O=C(COc1ccc(F)cc1)N(CC1=CCS(=O)(=O)C1)c1ccccc1` has an activity change of 0.865%.
In the case of `CCOCCOC(=O)C1=C(C)NC(=O)NC1c1ccc2c(c1)OCO2` (stereo not given), the activity change is reported as -7.25%.
Molecule `CCCCC(=O)N(C)c1c(CC)nc2c(OCc3ccc(S(C)(=O)=O)cc3)cccn12` has an activity change of 28.1%.
In the case of `CCCOC(=O)c1ccc(N2C(=O)c3ccccc3C2=O)cc1`, the activity change is reported as 17.6%.
For `CN(C)CCNC(=O)c1ccc(-c2cn3c(-c4ccc(Oc5ccccc5)cc4)cnc3cn2)cc1`, the activity change was -66.3% (active).
`CCOC(=O)[C@]12CCCC=C1N(CCC1=CCCCC1)C(=O)[C@H](CC(=O)N1CCCCC1)C2` gave an activity change of 19.5%.
For `CC(=O)Nc1ccc(NC(=O)C(C)OC(=O)c2ccccc2C(=O)c2ccc(Cl)c([N+](=O)[O-])c2)cc1` (stereo not given), the activity change was -108% (active).
For `CCNC(=S)Nc1ccc2c(c1)c(=O)n(C)n2Cc1ccc(Cl)cc1`, the activity change was -17.7%.
For `CC1CCCN(CCOCCOc2ccccc2-c2ccccc2)C1` (stereo not given), the activity change was -6.75%.
In the case of `COc1ccccc1NC(=O)c1cc(Cl)nc2ccccc12`, the activity change is reported as 46.4%.
`COc1ccc(NC(=O)/C(N=Nc2cccc(S(=O)(=O)Nc3ccc(SC(F)F)cc3)c2)=C(\C)O)cc1` gave an activity change of 2.19%.
Molecule `COc1ccccc1N1CCN(/N=C/c2ccc(O)cc2O)CC1` has an activity change of -21.9%.
Molecule `Cc1ccc2cc(CN(c3ccc(C)c(C)c3)S(C)(=O)=O)c(=O)[nH]c2c1` has an activity change of -25.8%.
In the case of `COc1ccc(CCNCc2c(-c3ccccc3)n(C)c3ccccc23)cc1`, the activity change is reported as -97.2% (active).
With `Cc1cc2c(C)nc(N/N=C/c3ccccc3)nc2o1` the activity change was -78.8% (active).
With `O=C1C(Sc2cccc(F)c2)=C[C@@]2(O)CC[C@@H](O)[C@]1(Sc1cccc(F)c1)[C@H]2O` the activity change was 8.29%.
With `COc1ccc(C2c3[nH]c4ccccc4c3CCN2CCCn2cccn2)cc1C` (stereo not given) the activity change was -18.9%.
In the case of `Cc1cc(C)c(NC(=O)c2oc3ccccc3c2COc2ccccc2)c(C)c1`, the activity change is reported as -17.8%.
Molecule `CCn1ncc(C2=NOC(C(=O)N3CCN(c4ccccc4)CC3)C2)c1C` (stereo not given) has an activity change of 3.63%.

From PubChem BioAssay AID743279 (National Center for Advancing Translational Sciences (NCATS), 2014)
% is set by controls: 0 for no effect and ±100 for the full control effect.
